Measurements published in PubChem BioAssay.
Active and inactive are the calls of the source. Unless noted, no rule for the calls is given here.

What was measured:
[1] = HepG2 liver cancer cell viability effects, profiling panel, resazurin fluorescence, 24 h, PK04 Diversity Set (AID 1172); settings: higher = more signal; also: test concentration not given here
[2] = basal S. cerevisiae growth modulation, no modifier, primary screen, OD600, strain BY4716, 24 h, basal condition (AID 1173); settings: OD600, 24 h, higher = more signal, called active from +8 up or from −8 down
[3] = MM1S myeloma cell viability, profiling panel, resazurin fluorescence, basal, 24 h, PK04 Diversity Set (AID 1174); settings: higher = more signal, called active from +8 up or from −8 down;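 also: MM1S multiple myeloma cell line; test concentration not given here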
[4] = molecular target: Dihydroorotate dehydrogenase (quinone), mitochondrial (Plasmodium falciparum (isolate 3D7)) (UniProt Q08210); test: PfDHODH enzyme inhibitors, primary screen, biochemical, C-terminal His tag, absorbance 600 nm (AID 1175); settings: DCIP absorbance 600 nm, higher = more signal, called active from +8 up or from −8 down;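 also: recombinant parasite enzyme with a five histidine tag at its C terminus; test concentration not given here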
Dihydroorotate dehydrogenase (quinone), mitochondrial (Plasmodium falciparum (isolate 3D7)), sequence (Q08210 whole entry, looked up): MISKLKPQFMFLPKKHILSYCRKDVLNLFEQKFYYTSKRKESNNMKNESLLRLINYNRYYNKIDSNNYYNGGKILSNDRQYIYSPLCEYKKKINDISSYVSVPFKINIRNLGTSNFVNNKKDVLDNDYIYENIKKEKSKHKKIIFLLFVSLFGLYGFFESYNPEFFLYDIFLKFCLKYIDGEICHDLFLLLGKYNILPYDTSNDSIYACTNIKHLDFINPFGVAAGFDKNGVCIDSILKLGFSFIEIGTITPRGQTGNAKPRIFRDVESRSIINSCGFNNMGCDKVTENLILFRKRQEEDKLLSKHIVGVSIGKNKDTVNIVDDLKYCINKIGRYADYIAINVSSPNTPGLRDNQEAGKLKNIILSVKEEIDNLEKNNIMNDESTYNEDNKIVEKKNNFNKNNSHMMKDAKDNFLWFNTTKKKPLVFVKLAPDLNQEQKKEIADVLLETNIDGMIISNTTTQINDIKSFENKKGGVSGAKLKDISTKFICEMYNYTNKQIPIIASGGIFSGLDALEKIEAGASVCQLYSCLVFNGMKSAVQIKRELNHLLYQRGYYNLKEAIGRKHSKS

[5] = P. aeruginosa biofilm formation inhibitors, primary screen, strain PAO1, LB-PBS medium, absorbance 600 nm (AID 1176); also: test concentration not given here; settings: P. aeruginosa PAO1 growth/biofilm, A600, 12 h; higher = more signal
[6] = S. cerevisiae RM11-1a growth modifiers, primary screen, strain RM11-1a, OD600, basal, 24 h (AID 1177); settings: OD600, 24 h, higher = more signal, called active from +8 up or from −8 down;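 also: cultures grown under basal conditions with no added stressor; test concentration not given here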
[7] = E. coli acrAB mutant growth effects, primary screen, E. coli filamentation inducers, strain DRC39, OD650, 24 h (AID 1178); settings: higher = more signal, called active from +8 up or from −8 down;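 also: growth measured as culture turbidity by optical density at 650 nm; test concentration not given here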
[8] = E. coli acrAB mutant growth effects, primary screen, E. coli filamentation inducers, strain DRC39, OD650, 48 h (AID 1179);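 also: screen aims at cell division blockers that make cells filament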; settings: E. coli DRC39 delta-acrAB growth, higher = more signal, called active from +8 up or from −8 down
[9] = RPMI8226 myeloma cell viability, profiling panel, resazurin fluorescence, basal, 24 h, PK04 Diversity Set (AID 1180); settings: higher = more signal;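 also: RPMI8826 multiple myeloma cell line at 5000 cells per well; test concentration not given here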
[10] = molecular target: E3 ubiquitin-protein ligase XIAP (Homo sapiens) (UniProt P98170); test: XIAP binders, primary screen, biophysical, small-molecule microarray, fluorescence 635 nm (AID 1181); settings: small-molecule microarray binding, higher = more signal;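 also: score merges 667 nm emission and signal to noise over triplicate slides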
E3 ubiquitin-protein ligase XIAP (Homo sapiens), sequence (P98170 whole entry, looked up): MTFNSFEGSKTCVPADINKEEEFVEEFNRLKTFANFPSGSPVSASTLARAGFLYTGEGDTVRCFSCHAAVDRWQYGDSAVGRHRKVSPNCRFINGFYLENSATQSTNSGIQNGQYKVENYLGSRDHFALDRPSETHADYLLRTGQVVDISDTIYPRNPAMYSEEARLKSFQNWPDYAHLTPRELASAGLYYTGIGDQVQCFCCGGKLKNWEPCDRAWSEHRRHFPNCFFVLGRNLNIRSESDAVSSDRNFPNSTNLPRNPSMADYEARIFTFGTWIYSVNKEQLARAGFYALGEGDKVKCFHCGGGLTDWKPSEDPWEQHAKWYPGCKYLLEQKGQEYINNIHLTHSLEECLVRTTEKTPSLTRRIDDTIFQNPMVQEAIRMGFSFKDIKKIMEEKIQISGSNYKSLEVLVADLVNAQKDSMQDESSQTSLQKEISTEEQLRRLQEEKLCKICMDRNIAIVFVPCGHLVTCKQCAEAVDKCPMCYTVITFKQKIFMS

| Structure (SMILES) | z-score [1] | z-score [2] | z-score [3] | composite z-score [4] | z-score [5] | z-score [6] | z-score [7] | z-score [8] | z-score [9] | composite z-score [10] |
| --- | --- | --- | --- | --- | --- | --- | --- | --- | --- | --- |
| CCCNC(=O)OC[C@H]1O[C@H](CCON=C[C@@H](C)[C@H](OCc2ccccc2)C(C)C)C=C[C@@H]1Oc1ccc(OC)cc1 | -0.208 | -0.682 (inactive) | -2.5 (inactive) | -1.78 (inactive) | -0.242 (inactive) | -2.27 (inactive) | 0.0465 (inactive) | 0.428 (inactive) | -0.58 | -0.357 |
| CCN1C(=O)[C@H]2[C@H]3[C@H](O)[C@H](O)CC(=NOC[C@@H](O)[C@H]4O[C@@H]5OC(C)(C)O[C@@H]5[C@H]4O)[C@@H]3CC[C@H]2C1=O | -1.27 | -0.569 (inactive) | -2.69 (inactive) | -0.898 (inactive) | -0.795 (inactive) | -0.0223 (inactive) | 0.74 (inactive) | 0.144 (inactive) | -0.767 | 0.0126 |
| COC(=O)[C@H](C)NC(=O)CCC1CC(OC(=O)NCc2ccc3c(c2)OCO3)CC2(CCCC(COC(=O)NCc3ccccc3)O2)O1 (stereo not given in full) | 1.24 | -0.67 (inactive) | -0.731 (inactive) | -0.504 (inactive) | 0.38 (inactive) | 0.479 (inactive) | 1.03 (inactive) | 0.32 (inactive) | 1.11 | -0.205 |
| COC(=O)[C@@H]1CC[C@H](C)[C@@H](c2ccc(C)cc2)N1C(=O)c1ccc(C=NOC[C@H]2O[C@H](c3ccccc3)C=C[C@@H]2Oc2ccc(OC)cc2)cc1 | 0.158 | 0.856 (inactive) | -0.0983 (inactive) | 0.13 (inactive) | 0.0282 (inactive) | 0.386 (inactive) | -0.469 (inactive) | -0.499 (inactive) | 0.539 | -0.0773 |
| CO[C@H]1COC(=O)[C@H](C)COC(=O)[C@@H](OCc2ccccc2)C=C[C@@H]1C | 0.176 | -2.14 (inactive) | -0.114 (inactive) | 0.175 (inactive) | -0.355 (inactive) | -0.077 (inactive) | 1.02 (inactive) | 0.636 (inactive) | -0.476 | -0.138 |
| COC(=O)[C@H](C)NC(=O)CCC1CC(OC(=O)NCCc2ccc(F)cc2)CC2(CCCC(COC(=O)NCCOc3ccccc3)O2)O1 (stereo not given in full) | 0.0903 | 0.338 (inactive) | 0.177 (inactive) | -0.361 (inactive) | -0.0326 (inactive) | 0.127 (inactive) | 0.289 (inactive) | -0.451 (inactive) | -0.0199 | -0.114 |
| COc1cccc([C@H]2Oc3ccc(OC)cc3C(=NO[C@@H](C)c3cc(-c4c(C)cc(C)cc4C)no3)[C@@H]2O)c1 | -0.406 | 1.18 (inactive) | 0.0117 (inactive) | -2.77 (inactive) | 0.523 (inactive) | 1.96 (inactive) | 0.243 (inactive) | -1.43 (inactive) | -0.116 | -0.336 |
| CON=C1c2cc(OC)ccc2O[C@H](c2cccc(OC)c2)[C@H]1O | 0.291 | -5.98 (inactive) | 0.322 (inactive) | -0.469 (inactive) | -0.455 (inactive) | -0.175 (inactive) | 0.489 (inactive) | 0.957 (inactive) | 0.411 | 0.418 |
| CCN1C(=O)[C@H]2[C@H]3[C@H](O)[C@H](O)CC(=NOCC[C@@H]4C=C[C@H](OC(C)=O)[C@@H](COC(C)=O)O4)[C@@H]3CC[C@H]2C1=O | -1.02 | 0.508 (inactive) | -1.85 (inactive) | -0.666 (inactive) | 1.22 (inactive) | -0.183 (inactive) | 0.178 (inactive) | -0.0655 (inactive) | -1.05 | 0.134 |
| CC[C@@H](c1ccccc1)n1c(=O)n2n(c1=O)[C@H]1[C@H](O)[C@@H]3O[C@@H]3C(=NOCc3ccccc3)[C@H]1CC2 | -1.67 | -1.04 (inactive) | -2.51 (inactive) | 0.149 (inactive) | -0.0819 (inactive) | -0.15 (inactive) | -0.527 (inactive) | -0.95 (inactive) | -2.34 | -0.0062 |
| O=C1[C@H]2[C@H]3[C@H](O)[C@H](O)CC(=NOC[C@@H](O)COCc4ccco4)[C@@H]3CC[C@H]2C(=O)N1Cc1ccccc1 | 0.379 | -1.64 (inactive) | -0.737 (inactive) | -0.137 (inactive) | -1.01 (inactive) | -0.426 (inactive) | 0.17 (inactive) | 0.616 (inactive) | 0.569 | -0.194 |
| CC(=O)OC[C@H]1O[C@H](CC=NOC[C@@H](O)COCc2ccco2)C=C[C@@H]1OC(C)=O | -0.13 | 0.0523 (inactive) | 0.166 (inactive) | -0.554 (inactive) | -1.26 (inactive) | 0.178 (inactive) | 0.574 (inactive) | 0.924 (inactive) | 0.396 | -0.306 |
| CC(C)CON=C1[C@H]2CCn3c(=O)n(C)c(=O)n3[C@H]2[C@H](O)[C@@H]2O[C@H]12 | -0.423 | 0.0789 (inactive) | 0.0226 (inactive) | -0.764 (inactive) | -0.425 (inactive) | -0.353 (inactive) | -0.0374 (inactive) | -0.0718 (inactive) | -0.347 | -0.117 |
| O=C1[C@H]2[C@H]3[C@H](O)[C@H](O)CC(=NO[C@@H]4O[C@H](CO)[C@@H](O)[C@H](O)[C@H]4O)[C@@H]3CC[C@H]2C(=O)N1C[C@@H]1CCCO1 | -0.0979 | -2.29 (inactive) | -0.589 (inactive) | -2.39 (inactive) | -0.589 (inactive) | -0.633 (inactive) | 0.564 (inactive) | 0.172 (inactive) | 0.062 | -0.152 |
| CC(C)=NOC(C)CN1CCCCc2nc(C)c(C)cc21 (stereo not given) | -0.724 | 0.0416 (inactive) | -0.408 (inactive) | -0.241 (inactive) | 0.547 (inactive) | 0.113 (inactive) | 0.668 (inactive) | -0.562 (inactive) | -0.491 | 0.111 |
| CON=C(C)CCN1CCCc2nc(C)c(C)cc21 | -0.183 | -0.899 (inactive) | -0.136 (inactive) | -0.329 (inactive) | 0.0981 (inactive) | -0.1 (inactive) | 0.213 (inactive) | -1.7 (inactive) | -0.22 | 0.346 |
| CC(C)=CCCC(C)=CCON=C1C[C@@H](O)[C@@H](O)[C@@H]2[C@@H]3C(=O)N(c4cccc(Oc5ccccc5)c4)C(=O)[C@@H]3CC[C@H]12 | 1.05 | 0.681 (inactive) | 0.674 (inactive) | -0.141 (inactive) | -0.0849 (inactive) | 0.668 (inactive) | 0.599 (inactive) | 0.15 (inactive) | 0.157 | -0.102 |
| CN1CCc2nc(-c3ccccc3)c(-c3ccccc3)cc2C1 | 0.713 | 0.0367 (inactive) | 0.476 (inactive) | -0.191 (inactive) | -0.364 (inactive) | 0.298 (inactive) | 0.38 (inactive) | 0.105 (inactive) | 0.639 | 0.0024 |
| O=C1CCCC=C1C(O)COCc1ccccc1 (stereo not given) | -0.178 | -0.971 (inactive) | -0.155 (inactive) | 0.438 (inactive) | 0.402 (inactive) | 0.902 (inactive) | -0.227 (inactive) | -0.477 (inactive) | 0.13 | -0.02 |
| CC(CCC(=O)OC[C@H]1O[C@H](C#Cc2ccccc2)C=C[C@@H]1Oc1ccc(C)cc1)=NOC(C)CN1CCCc2nc(C)c(C)cc21 (stereo not given in full) | -0.374 | -0.525 (inactive) | -0.541 (inactive) | 0.589 (inactive) | 0.335 (inactive) | 0.797 (inactive) | 0.879 (inactive) | -0.41 (inactive) | -0.0206 | 0.257 |
| CCOC(=O)CCN1C(=O)[C@H]2[C@H]3[C@H](O)[C@H](O)CC(=NNC(=O)OCc4ccccc4)[C@H]3CC[C@H]2C1=O | -0.0842 | -0.712 (inactive) | -0.364 (inactive) | -0.192 (inactive) | 1.1 (inactive) | -1.26 (inactive) | -0.213 (inactive) | -0.354 (inactive) | 0.0536 | -0.163 |
| C[C@@H]1CC[C@H]2C(=O)O[C@@H](CN=[N+]=[N-])CN2[C@H]1c1ccc(Br)cc1 | -0.607 | -3.55 (inactive) | -0.74 (inactive) | 5.24 (inactive) | -0.446 (inactive) | 4.32 (inactive) | 0.31 (inactive) | -1.66 (inactive) | -4.06 | -0.0421 |
| COC(=O)[C@H](C)NC(=O)CCC1CC(OC(=O)NCCc2ccc(F)cc2)CC2(CCCC(COC(=O)NCc3ccccc3)O2)O1 (stereo not given in full) | 0.445 | 1.45 (inactive) | 1.05 (inactive) | 0.152 (inactive) | 0.119 (inactive) | 1.02 (inactive) | 0.0734 (inactive) | -0.445 (inactive) | 1.07 | -0.0601 |
| CCOC(=O)NN=C1C[C@@H](O)[C@@H](O)[C@@H]2[C@@H]3C(=O)N(CC)C(=O)[C@@H]3CC[C@H]12 | -0.635 | 0.467 (inactive) | -2.97 (inactive) | 0.463 (inactive) | 0.0578 (inactive) | 0.355 (inactive) | 0.334 (inactive) | 0.388 (inactive) | -1.04 | 0.0119 |
